Here are results for 93 compounds from PubChem BioAssay AID1778 (Sanford-Burnham Center for Chemical Genomics, 2009).

About 260 (0.09%) of roughly 290,000 compounds were called active. This is one part of a sample in which actives are shown more often than they occur. Results with a measured potency or affinity are listed apart. A number with no mark means an inactive call. Rule as the data show it: active = inhibition above about 50%; inactive = the rest.

Kappa-type opioid receptor (Homo sapiens), sequence (P41145 whole entry, looked up): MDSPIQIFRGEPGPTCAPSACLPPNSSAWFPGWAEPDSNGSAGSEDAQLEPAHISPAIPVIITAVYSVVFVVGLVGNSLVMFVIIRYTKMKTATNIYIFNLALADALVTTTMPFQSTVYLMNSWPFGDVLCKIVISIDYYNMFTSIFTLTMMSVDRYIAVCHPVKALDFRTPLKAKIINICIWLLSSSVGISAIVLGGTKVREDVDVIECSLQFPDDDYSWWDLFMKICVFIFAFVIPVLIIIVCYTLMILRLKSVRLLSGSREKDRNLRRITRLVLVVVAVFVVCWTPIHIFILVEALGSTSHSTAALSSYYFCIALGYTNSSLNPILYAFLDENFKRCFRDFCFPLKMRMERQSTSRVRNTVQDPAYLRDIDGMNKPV

The assay addresses Kappa-type opioid receptor (Homo sapiens) (UniProt P41145). Description: KOR antagonists, beta-arrestin recruitment, cell-based, luminescence, uHTS (AID 1778). The following applies: antagonist mode, active compounds read high; at 10 µM unless noted. On the technique in general: Arrestin recruitment assays detect the binding of arrestin to an activated receptor.
With `O=C1CSC(c2ccccc2Br)N1c1ccc(Cl)cn1` (stereo not drawn), the inhibition – broadly, the change of the read-out against control, counted positive when it falls – is 2.8%. Consider `O=C1/C(=C/c2cccnc2)SC(=S)N1c1ccc(O)cc1`, for which the inhibition is 30.3%. `CCCCCn1c(SCCCC)nc2c1c(=O)[nH]c(=O)n2C`: the inhibition was -43.8%. Turning to `O=c1[nH]c(-c2ccccn2)nc2ccccc12`, the inhibition is 13.8%. With `COc1ccc(NC(=O)CCCN2C(=O)C(c3ccccc3)Oc3cccnc32)cc1OC` (stereo not drawn), the inhibition was 7%. Turning to `O=C1COc2ccc(C(=O)CSc3nnc(NCc4ccccc4)s3)cc2N1`, the inhibition is 21.4%. In the case of `CN(C)c1nc(=NCc2ccco2)ss1` it was 83.2% (active). As to `COc1cccc(NC(=O)CSc2nc3ccccc3n2C)c1`, the inhibition was 2.2%. On to `CCOc1cc(CNC2CCCC2)cc(Cl)c1OCc1ccc(F)cc1`, for which the inhibition is -17.1%. In the case of `CC(/C=N/n1c(-c2ccc(Cl)cc2)n[nH]c1=S)=C\c1ccco1` it was -13.3%; in that of `COc1ccc(OC)c(-n2c(SCC(C)=O)nnc2-c2cccc(S(=O)(=O)N(C)C)c2)c1`, 21.3%; in that of `O=C(Nc1nnc(C2=COCCO2)o1)c1cccc(C(F)(F)F)c1`, 16%. To `CN(C)c1ccc(P(=O)(Nc2cccc(C(F)(F)F)c2)N2CCOCC2)c(NC(=O)c2cccs2)c1` (stereo not drawn) belongs 41.3%; to `O=C1CCCC(=NCc2ccco2)C1`, -29.5%; to `CC/C(C)=N/Oc1nc(C)cc(C)n1`, -35.7%.

As to `Cc1nc(Nc2nc3ccccc3o2)nc2c1CCC2`, the inhibition is 21.7%.

`COc1cccc2sc(Nc3nc(-c4ccncc4)cs3)nc12`: the inhibition is -21.7%.

Regarding `COC(=O)C1c2ccccc2-c2ccccc21`, the inhibition is -7.3%.

Turning to `C/C(=N\NC(=O)c1nnn(-c2nonc2N)c1-c1ccc2c(c1)OCO2)c1cccs1`, the inhibition was -7.9%.

As for `Cc1cccc(C)c1NC(=O)C1CCCN1S(=O)(=O)c1ccccc1` (stereo not drawn), the inhibition is -40.1%. To `CCn1c(CNC(=O)c2ccco2)nnc1SCC(=O)Nc1cc(C(F)(F)F)ccc1Cl` belongs 1.4%; to `Cc1c(NCc2cc(Cl)cc(Cl)c2O)c(=O)n(-c2ccccc2)n1C`, 22.8%. In the case of `CCOC(=O)c1c(CN2CCCCC2)n(C)c2ccc(OC)c(S(=O)(=O)c3ccccc3)c12` it was 4.2%; in that of `Cc1cc(C)cc(Nc2nc3c(S(=O)(=O)c4ccccc4)nnn3c3ccccc23)c1`, -17.6%.

`Cc1cccc(C(=O)c2ccccc2C(=O)O)c1`: the inhibition was 19.6%. With `O=C(O)c1cc(Nc2cc(Cl)c3nonc3c2[N+](=O)[O-])ccc1O`, the inhibition was -28%. To `CCCN1C(=O)/C(=C\C=C2/Sc3ccccc3N2CC)SC1=S` belongs -42.6% [at 20 µM]; to `Cc1nn(C)cc1S(=O)(=O)Nc1ccc(F)c(F)c1`, 9%.

In the case of `Cc1cccc(NC(=O)CSc2cccc3cccnc23)c1`, the inhibition was -3%. `O=C(Cn1c(=O)c2cccn2c2cccnc21)NCCCN1CCN(c2ccc(F)cc2)CC1`: the inhibition is -19.4%. As to `O=C(Nc1ccc(N2CCOCC2)c([N+](=O)[O-])c1)c1ccco1`, the inhibition is 11.4%.

Consider `O=C(CCCCCN1C(=O)c2ccccc2C1=O)Oc1ccc2c3c(c(=O)oc2c1)CCC3`, for which the inhibition was -61.9%. Regarding `CCCc1ccc2oc(C(=O)N(C)CCn3ccnc3C)c(C)c2c1`, the inhibition was -19.1% [at 20 µM].

For the compound `Nc1cc(S(=O)(=O)Nc2cc(Cl)ccc2Cl)ccc1N1CCOCC1`, the inhibition was 6.9%.

Consider `Oc1ccc2ccccc2c1/C=N/c1nccs1`, for which the inhibition is -15.8%.

In the case of `COc1cccc(N2C(=O)CC(N3CCN(c4ccc([N+](=O)[O-])cc4)CC3)C2=O)c1` (stereo not drawn), the inhibition was -48.1% [at 20 µM]. Consider `C#CCOCCOCCOCCNc1nc(N2CCN(C(=O)[C@H](Cc3cc4ccccc4[nH]3)n3cc([C@@H](N)Cc4ccc(O)cc4)nn3)CC2)nc(N2CCN(C(=O)[C@H](Cc3cc4ccccc4[nH]3)n3cc([C@@H](N)CC(C)C)nn3)CC2)n1`, for which the inhibition was 51.3% (active). In the case of `CCOc1cc(/C=N/NC(=O)C(=O)NCCCOC(C)C)cc(Br)c1O` it was 4.9%. To `Cc1cc(C)cc(N2C(N)=NC(N)=NC2c2ccccc2F)c1` (stereo not drawn) belongs 1.5%; to `Cc1cc(C)cc(NC(=O)c2ccc3c(c2)CCN3S(C)(=O)=O)c1`, -4.2%; to `COc1ccc(OC)c(NC(=O)c2cc3sccc3n2C)c1`, 9.4%. `CCCc1nc2sc3c(=O)[nH]cnc3c2c2c1CCCC2`: the inhibition is -21.3%. For `COc1cccc(CN2CCN(C(=O)c3oc4c(F)cccc4c3C)CC2=O)c1`, the inhibition is -26.9% [at 20 µM]. In the case of `Oc1c(C(c2cccs2)N2CCN(c3ccccc3)CC2)ccc2cccnc12` (stereo not drawn) it was 2.5%.

As to `CC(C)Cn1c(C(C)NC(=O)Cc2ccccc2)nc2ccccc21` (stereo not drawn), the inhibition is -13.7%. To `O=S(=O)(Nc1ccccc1O)c1cccc2cccnc12` belongs 9.3%; to `Cc1ccc(COC(=O)c2nn(C)c(=O)c3ccccc23)cc1`, -20%. To `Cc1cccc(N2CCCn3c2nc2c3c(=O)n(CCN3CCOCC3)c(=O)n2C)c1` belongs -4%. Consider `O=C(O)c1ccc(N/N=C/c2cccc3nccnc23)cc1`, for which the inhibition was 14.2%. In the case of `O=C(O)c1cccc(Nc2cc(Cl)c3nonc3c2[N+](=O)[O-])c1` it was 4.3%; in that of `COc1ccc(NC(=O)C2CC(=O)N(c3ccccc3C)C2)c(OC)c1` (stereo not drawn), -5%. Regarding `CCc1cc2c(=O)[nH]c(-c3ccccn3)nc2s1`, the inhibition is 104% (active). As for `CCOC(=O)C(C(=O)OCC)c1cc(Br)c2noc3c2c1C(=O)c1ccccc1-3`, the inhibition was 68.5% (active). To `CCOCCCNC(=O)C(c1ccc(C)cc1)N(Cc1ccc2c(c1)OCO2)C(=O)CNC(C)=O` (stereo not drawn) belongs -0.2%; to `CCCSc1cc(NCCOC(C)=O)c([N+](=O)[O-])c2nonc12`, -12.8%. In the case of `Cc1nn(C)cc1CNC(=O)C1(C)CC1(Cl)Cl` (stereo not drawn) it was 11.1%; in that of `Cc1ccc(-c2onc(C)c2C)cc1S(=O)(=O)N1CC(C)Oc2ccccc21` (stereo not drawn), -11.7%. Consider `Oc1ccc(N=Nc2ccc3c(c2)OCCO3)c(O)c1`, for which the inhibition was 34.9%. In the case of `Oc1[nH]c(=S)sc1C=C1N=c2ccccc2=N1` it was 6.5%; in that of `COc1ccc(C(=O)/C=C/C(=O)N(CC(=O)NC2CCCCC2)Cc2cccs2)c(O)c1`, 26.6%. To `CC(NC(=O)Cn1nc(C(=O)O)c2ccccc2c1=O)C12CC3CC(CC(C3)C1)C2` (stereo not drawn) belongs -21.3%; to `CCCSc1cc(NCCOC(=O)CCC)c([N+](=O)[O-])c2nonc12`, -2.8%; to `COc1ccc(C(c2nnnn2C2CCCC2)N2CCC(C)CC2)cc1` (stereo not drawn), -3%. In the case of `O=C1C(=O)N(CCCn2ccnc2)C(c2ccc(Br)cc2)/C1=C(\O)c1ccc2c(c1)OCCO2` (stereo not drawn) it was -11.2%; in that of `CSc1oc(-c2ccccc2)nc1S(=O)(=O)c1ccc(F)cc1`, -25.9%. Take `CC(C)(C)C1CCC(=NNC(=S)Nc2cccnc2)CC1` (stereo not drawn): the inhibition is 11.2%.

On to `CCOC(=O)c1cc(-c2ccc(N3CCOCC3)cc2)nn1-c1ccc(F)cc1F`, for which the inhibition was 21.8%.

Consider `O=C(N/N=C/c1ccccn1)c1ccc(NC(=O)c2cccc([N+](=O)[O-])c2)cc1`, for which the inhibition is -28.7%. For `CC(C)C(=O)NNC(=O)c1ccccn1`, the inhibition was 13.4%. Turning to `O=c1cc(-c2ccccc2)[nH]n1-c1nc2ccccc2[nH]1`, the inhibition was 11.5%.

In the case of `O=C(Nc1ccnc(-c2cccnc2)n1)c1ccc(Cl)cc1`, the inhibition is -18.4%. To `Oc1c(CN2CCN(c3ccccc3)CC2)cc(Br)c2cccnc12` belongs 64% (active); to `CCOC(=O)c1cnn(-c2nc(C)nc3sc4c(c23)CCC4)c1N`, -9.9%. For the compound `O=C(O)c1ccccc1S(=O)(=O)NCC(O)COc1ccc(Br)cc1` (stereo not drawn), the inhibition is 22.9%. With `COc1ccccc1N1CCN(Cc2ccc(O)c3ncccc23)CC1`, the inhibition is -12.2%.

Regarding `CC1=C(C(=O)Nc2ccccc2C)C(c2ccccc2)NC(=O)N1` (stereo not drawn), the inhibition was -32.2%. To `O=C(CNCCc1ccc(F)cc1)Nc1cc(F)ccc1F` belongs -1.9%. In the case of `CC1CN(C(=S)SCC(=O)c2ccc(Cl)cc2)CC(C)O1` (stereo not drawn) it was 21.8%; in that of `COc1ccc(N2CCN(C(=S)NC(=O)c3cccs3)CC2)c([N+](=O)[O-])c1`, 4.6%; in that of `Cc1c(NS(=O)(=O)c2cccs2)cccc1-c1nc2cccnc2s1`, 6.3%. In the case of `Cc1c(N=c2scc(-c3ccccc3)n2C)c(=O)n(-c2ccccc2)n1C` it was 16.6%; in that of `CCn1c(SCC(=O)Nc2nc3c(s2)CCCC3)nc2c1c(=O)n(C)c(=O)n2C`, -6.8%. With `COCCN=c1scc(-c2ccc3c(c2)NC(=O)CO3)n1/N=C(\C)c1ccc(O)cc1`, the inhibition was 15.8%. With `CCN=c1scc(-c2ccc3c(c2)NC(=O)CO3)n1N=C1CCCC1`, the inhibition is 15.3%. `COc1ccc(C[C@@H]2CN3C(=NC[C@@H]3C)N2C[C@H](C)NC(=O)c2ccc(C)c(Br)c2)cc1`: the inhibition is 40%.

With `FC(F)(F)c1cnc(N2CCCN(C(=S)Nc3ccccc3)CC2)c(Cl)c1`, the inhibition is -20.9%. Take `O=C(N/N=C(\c1ccccc1)c1cccnc1)c1cc(O)ccc1O`: the inhibition was -0.3%. In the case of `N=C1SC(c2ccccc2)C(=O)N1c1ncc(Cc2ccccc2Cl)s1` (stereo not drawn) it was 26.7%; in that of `Cc1ccc(NC(=O)CCCCCN2C(=O)[C@@H]3Cc4ccccc4CN3C2=O)c(C)c1`, 26.6%; in that of `Cc1ccc(C(=O)Sc2cccccc2=O)cc1`, 88.3% (active). In the case of `COc1ccccc1N=Nc1ccc(O)c2ncccc12` it was -19.2%; in that of `Cc1ccc(N=Nc2ccc(O)c3ncccc23)cc1`, -2.4%; in that of `NC(=S)N=Nc1c(O)[nH]c2ccccc12`, 18.5%.
